Our source for the Potency values is PubChem BioAssay (NCATS).

Inconclusive results are not listed. Where a call stands in place of a potency, no number is given. The source made the active and inactive calls. Calls follow the shape of the dose curve; as a rule, active = well fitted cell-killing curve with a large enough effect; inconclusive = small, poorly fitted or top-dose-only effect, or effect the other way; inactive = no such curve, though single readings can be large or run the other way.
Potency is read from the fitted curve at half-maximal effect.

The assay can be described thus: MultiTox-Fluor Cytotoxicity Assay - LYMP1-002 - Dead Cells (AID 960). Also: nearly all actives have a fitted effect of over 60% in size. The note with it: LYMP1-002 lymphoblastoid cells, dead-cell protease fluorescence; series mostly up to 46.1 µM. The text has this: NIH Chemical Genomics Center [NCGC]
NIH Molecular Libraries Screening Centers Network [MLSCN]
National Institutes of Environmental Health Sciences [NIEHS]
National Toxicology Program [NTP]
We have developed a 1536-well cell-based assay for quantitative high throughput screening (qHTS) against a number of cell lines to determine in vitro cytotoxicity of small molecules. This particular assay uses a human lymphoblastoid cell line (LYMP1-002) purchased from Coriell Institute.
NCGC Assay Protocol Summary:
The MultiTox-Fluor Cytotoxicity Assay (Promega) is a homogeneous method to simultaneously measure the relative number of live and dead cells in culture by detecting changes in cell membrane integrity. There are two fluorogenic peptide substrates in the assay reagent. Viable cells are determined when the cell-permeant substrate (GF-AFC) enters the cell and is cleaved by protease from live cells resulting in liberated fluorophore. This live-cell protease activity restricted to viable cells is proportional to cell number. The dead cells are determined by using fluorogenic cell-impermeant peptide substrate (bis-AAF-R110) which cleaved by dead cell proteases leaking from damaged cell membrane.
Using the MultiTox-Fluor Cytotoxicity Assay, the relative number of dead cells was measured in the lymphoblastoid cell line with complete culture medium following compound treatment for 16 hours. The assay was performed in opaque black Kalypsys 1536-well plates. In the screen, tetraoctylammonium bromide was used as positive control. Library compounds were measured for their ability to cause acute toxicity in the cell line, as reflected by an increase in dead cell protease activity, in a concentration-dependent manner. Data were normalized to the controls for basal activity (DMSO only) and 100% stimulation (15 uM tetraoctylammonium bromide). AC50 values were determined from concentration-response data modeled with the standard Hill equation.
qHTS protocol for MultiTox-Fluor Cytotoxicity assay
[Step] [Parameter] [Value] [Description]
1. Reagent; 5 uL; 2500 lymphoblastoid cells/well
2. Time; 5 hr; 37 C incubation
4. Controls; 23 nL; Tetraoctylammonium bromide 6.4pM to 92 uM
5. Time; 16 hr; 37 C incubation
6. Reagent; 5 uL; MuliTox-Fluor Assay reagent
7. Time; 60 min; Room Temperature
8. Detection; dead-cell fluorescence (Ex/Em=485/520); EnVision plate reader
Keywords: cytotoxicity, lymphoblastoid cell line, fluorescence, NTPHTS, NTPHTS_NCGC, NIEHS, EPA, DSSTox, MLSMR, MLSCN, NIH Roadmap, qHTS, NCGC
On to `Cc1c(O)cccc1C(=O)N[C@@H](CSc1ccccc1)[C@H](O)CN1C[C@H]2CCCC[C@H]2C[C@H]1C(=O)NC(C)(C)C`, for which the Potency is 31.6 µM (active). The result for `CCOP(=S)(OCC)Oc1cc(C)nc(C(C)C)n1` reads “inactive”; that for `CC(=O)Oc1ccccc1C(=O)Nc1ncc([N+](=O)[O-])s1`, 25.1 µM (active); that for `CCCC(C)(COC(N)=O)COC(=O)NC(C)C` (stereo not drawn), “inactive”. For the compound `Oc1ccc(Cl)cc1Cc1ccccc1`, the Potency result was “inactive”. Turning to `N[C@@H](Cc1ccc(N(CCCl)CCCl)cc1)C(=O)O`, the Potency result is “inactive”. The result for `NCC(O)c1ccc(O)cc1` (stereo not drawn) reads “inactive”; that for `CC(C)C(=O)Nc1ccc([N+](=O)[O-])c(C(F)(F)F)c1`, 15.8 µM (active); that for `OCCOc1ccccc1`, “inactive”. To `Oc1ccccc1-c1ccccc1` belongs “inactive”; to `c1ccc2c(c1)Nc1ccccc1S2`, “inactive”; to `Oc1cccc2cccnc12`, 15.8 µM (active). As to `CN(C)CCC=C1c2ccccc2CCc2ccccc21`, the Potency was 25.1 µM (active).
